{"source": "PubChem BioAssay (NCATS)", "note": "Records with an inconclusive call do not appear. A number with no mark means an inactive call. The source made the active and inactive calls. Calls come from the whole dose curve; as a rule, active = well fitted inhibition curve with a large enough effect; inconclusive = small, poorly fitted or top-dose-only effect; inactive = flat fitted curve, though single readings scatter. % is set by controls: 0 for no effect and ±100 for the full control effect."}
{"biological_target": "Calcium and integrin-binding protein 1 (Homo sapiens) (UniProt Q99828)", "sequence (Q99828 whole entry, looked up)": "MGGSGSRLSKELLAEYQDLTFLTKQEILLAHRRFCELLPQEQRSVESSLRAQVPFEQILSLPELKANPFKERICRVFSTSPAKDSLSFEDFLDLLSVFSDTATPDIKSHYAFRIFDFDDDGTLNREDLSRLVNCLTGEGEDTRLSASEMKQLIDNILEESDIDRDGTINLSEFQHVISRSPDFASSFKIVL", "test": "Primary qHTS for Identification of Calcium Integrin Binding Protein 1 (CIB1) Competitor (AID 1508620);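 note: GST tagged CIB1 binding a fluorescein labelled alphaIIb integrin peptide tracer; top concentration of the series differs between compounds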", "details": "CIB1-GST / FITC-alphaIIb peptide fluorescence polarization; series mostly up to 57.7 µM; activity change, negative = inhibition: at the top concentration", "outline": "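CIB1-GST (1 uM final) and compound incubated 15 min at room temperature before adding FITC-alphaIIb peptide tracer (100 nM final). Competition for binding read by fluorescence polarization (ex 480, em 540) after another 15 min at room temperature.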", "units": {"activity change, negative = inhibition": "%"}}
{"smiles": "OC[C@H]1O[C@@H](Oc2ccc(O)cc2)[C@H](O)[C@@H](O)[C@H]1O", "activity change, negative = inhibition": -1.57}
{"smiles": "CN1C(=O)C[C@H](C(=O)N[C@@H](Cc2cnc[nH]2)C(=O)N2CCC[C@@H]2C(N)=O)NC1=O", "activity change, negative = inhibition": -6.37}
{"smiles": "CC(=O)OCC(=O)[C@@]12OC(C)(C)O[C@H]1C[C@H]1[C@@H]3C[C@H](F)C4=CC(=O)C=C[C@]4(C)[C@@]3(F)[C@@H](O)C[C@@]12C", "activity change, negative = inhibition": -0.152}
{"smiles": "Nc1[nH]nc2nnc(-c3c(-c4ccccc4)nn4ccccc34)cc12", "Potency": "inactive"}
{"smiles": "NC1(C(=O)N[C@@H](CCO)c2ccc(Cl)cc2)CCN(c2ncnc3[nH]ccc23)CC1", "Potency": "inactive"}
{"smiles": "CC(=O)N1CCN(c2ccc(OCc3nn(C)c(C)c3-c3cccc4c(CCCOc5cc(C)c(Cl)c(C)c5)c(C(=O)O)n(Cc5cccnc5)c34)cc2)CC1", "activity change, negative = inhibition": -7.58}
{"smiles": "O=C(O)c1ccc(O)c2ncc(N3CCOCC3)cc12", "Potency": "inactive"}
{"smiles": "CN1c2ccccc2C(=O)N2CCc3c([nH]c4ccccc34)C21", "note": "(stereo not drawn)", "Potency": "inactive"}
{"smiles": "CC[C@H](C)n1cc(C)c2c(C(=O)NCc3c(C)cc(C)[nH]c3=O)cc(-c3ccc(N4CCNCC4)nc3)cc21", "activity change, negative = inhibition": -0.636}
{"smiles": "C[C@@]1(c2cc(-c3cncnc3)c(F)cc2F)CCSC(N)=N1", "Potency": "inactive"}
{"smiles": "CC(C)c1c(C(=O)Nc2ccccc2)c(-c2ccccc2)c(-c2ccc(F)cc2)n1CC[C@H](O)C[C@@H](O)CC(=O)O", "activity change, negative = inhibition": -0.253}
{"smiles": "CCN1CCN(c2ccc(Nc3cc(N(C)C(=O)Nc4c(Cl)c(OC)cc(OC)c4Cl)ncn3)cc2)CC1", "Potency": "inactive"}
{"smiles": "CN(C)S(=O)(=O)c1ccc2c(c1)C(=Cc1cc3c([nH]1)CCCC3)C(=O)N2", "activity change, negative = inhibition": 24.1}
